# Screening results: PubChem, National Center for Advancing Translational Sciences (NCATS)
# Sampled rows, rich in hits. Any-hit rate of the full collection: about 3.7%.
# A549 viability: counter-screen for Nrf2 inhibitors: cytotoxicity in A549 cells | 390,000 tested, 0.16% active | A549 ARE-Fluc cells, CellTiter-Fluor viability, 18-24 h | Potency, µM (titrated, usually from 46 µM), inactives show at the top dose activity change, negative = cytotoxicity, actives largely listed as inhibitors; also: % is scaled to controls: 0 for no effect and ±100 for the full control effect
#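 Cytotoxicity counterscreen: CellTiter-Fluor fluorescence was measured in A549 ARE_Fluc cells after 18-24 h of compound exposure in a concentration series. The subsequent BugLite luminescent read reports ARE-luciferase activity.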
# ELG1 repair inh: blocks ELG1-dependent DNA repair in HEK293T cells. HEK293T ELG1-luciferase reporter, luminescence, 16 h; DNA damage induced by 5-fluorouridine. Potency, µM (highest dose often 46.1 µM), inactives show top-dose activity change, negative = inhibition, hits mostly inhibitors. 330,000 tested, 2.3% active. AID 504467; also: % is scaled to controls: 0 for no effect and ±100 for the full control effect; nearly all actives have a fitted effect of over 55% in size
#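 5-Fluorouridine DNA damage + compound/DMSO, 2,000 cells/well, 16 h, 37 °C/5% CO2. ONE-Glo, 30 min RT, luminescence. Readout = decrease in reporter signal.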
# Nrf2 inh: inhibitors of Nrf2 signaling; A549 ARE-Fluc reporter, luciferase luminescence, 18-24 h; Potency, µM (series often up to 46 µM), for inactives: at the highest dose activity change, negative = inhibition, actives largely listed as inhibitors; 360,000 tested, 2.1% active; also: % is scaled to controls: 0 for no effect and ±100 for the full control effect; nearly all actives have a fitted effect of over 60% in size
#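 Nrf2 function is reported as luminescence of an ARE-controlled luciferase in A549 cells. Compounds were tested at several concentrations, and a CellTiter-Fluor read on the same wells flagged cytotoxicity.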
# Nrf2 activator: Nrf2 pathway activation; AREc32 ARE-luciferase reporter (MCF7-derived line), luminescence, 24 h; Potency, µM (top dose mostly 46.1 µM), for inactives: top-dose activation, actives largely listed as activators; AID 624171; 410,000 tested, 0.31% active; also: % of control where 0% means no effect; nearly all actives have a fitted effect of over 65% in size
#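 Reporter line AREc32 (ARE-Fluc), seeded overnight in OPTI-MEM with 5% FBS; compound pin-transferred, 24 hr at 37 deg C, 5% CO2; luminescent read-out.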
# Numbers without * were called inactive; ? = inconclusive; nt = no result shown; [ ] = remark or other dose. Calls follow the shape of the dose curve; as a rule, active = well fitted curve in the direction sought with a large enough effect; inconclusive = small, poorly fitted or top-dose-only effect, or another doubt; inactive = no such curve, though single readings can be large; an effect the other way counts as inactive or inconclusive. Potency is read from the fitted curve at half-maximal effect.
SMILES,A549 viability,ELG1 repair inh,Nrf2 inh,Nrf2 activator
O=C1c2ccccc2C(=O)N1CCc1nc2ccccc2c(=O)n1Cc1ccco1,-0.2%,20.6µM*,nt,-0.6%
Cc1cc(OCC(=O)Nc2ccc(-c3nc4cc(Cl)ccc4o3)cc2)cc(C)c1Cl,2.2%,nt,5.5%,-0.8%
COc1ccc(NC(=O)Nc2ccc3c(c2)C(=O)N([C@H](C)CO)C[C@H](C)[C@@H](CN(C)C(=O)Nc2ccc(OC)cc2)O3)cc1,-1.9%,14.3%,10.0%,0.0%
Cc1nc(C(F)(F)F)ccc1C(=O)N1CCC1(C)C(=O)Nc1ccc2c(c1)OCO2 (stereo not drawn),nt,nt,nt,-0.6%[9.22 µM]
O=C(Nc1ccc(S(=O)(=O)N2CCOCC2)cc1)c1cccs1,-6.3%,-29.4%,-4.5%,0.5%
Cc1ccc(C)c(S(=O)(=O)Nc2ccccc2C(=O)Nc2ccccc2N2CCOCC2)c1,-14.9%,?,23.1µM*,0.3%
CCC(=O)NC(c1cc(Cl)c2cccnc2c1O)c1cccn1C (stereo not drawn),-11.2%,nt,25.9µM*,nt
COc1ccc(S(=O)(=O)N2CCCCCC2)cc1NC(=O)c1c2c(nc3ccccc13)CCN(Cc1ccccc1)C2,-23.8%,?,-17.9%,-0.7%
Cc1cccc(OCC(=O)NCc2cc(C)nc3ccccc23)c1,0.5%,14.6µM*,-9.9%,-1.2%
O=C(Nc1cc(F)ccc1F)N1CCN(c2ccnc3cc(Cl)ccc23)CC1,-2.1%,?,16.4µM*,2.7%
COc1ccc(NC(=O)c2ccc(C)o2)c([N+](=O)[O-])c1,4.5%,?,5.5%,1.1%[9.22 µM]
O=C(COc1cccc(NC(=O)c2cccc([N+](=O)[O-])c2)c1)c1ccc(Br)cc1,?,9.2µM*,20.6µM*,0.3%
O=C(NCC1COc2ccccc2O1)C1CCCN(S(=O)(=O)c2cccc3nsnc23)C1 (stereo not drawn),0.2%,-15.6%,?,0.7%
COc1ccc(-c2noc(-c3cccs3)n2)cc1OC,0.5%,?,?,?
O=C(NCC1COc2ccccc2O1)C1CCCN(S(=O)(=O)c2cccc3cccnc23)C1 (stereo not drawn),-1.5%,14.6µM*,?,-0.9%
CCOc1ccc(NCc2cccn2-c2nnc(N3CCC(C(=O)NCc4ccccc4Cl)CC3)s2)cc1,1.7%,nt,5.2%,4.9%
O=C(COC(=O)c1ccccc1)Nc1ncc([N+](=O)[O-])s1,?,13.2%,-1.9%,2.5%
Cc1cc2oc(C(=O)Nc3cccc(-c4nc5ccccc5o4)c3)c(C)c2cc1Cl,-3.5%,nt,5.7%,-1.0%
Cc1cc(/C=N/n2cnnc2)c(C)n1-c1ccc(OCc2ccc(Cl)cc2)cc1,-9.6%,?,9.2µM*,6.2%
CCCCCCCNC(=O)c1ccc(N2CCC3(CC2)OCCO3)c([N+](=O)[O-])c1,-11.2%,18.4µM*,-15.3%,-0.1%
Cc1ccccc1-n1nc(C)c2cc(C(=O)N3CCN(S(=O)(=O)c4ccc(F)cc4)CC3)sc21,-1.6%,?,nt,-0.3%
O=C(NCC1CCCN1S(=O)(=O)c1cccs1)c1cccc(F)c1 (stereo not drawn),-12.7%,4.4%,13µM*,1.9%
Oc1ccccc1-c1nc(NCC2CCCO2)c2ccccc2n1 (stereo not drawn),?,23.1µM*,?,0.7%
Cc1nc2ccccc2c2oc(C(=O)NCc3ccccn3)cc12,-12.6%,18.4µM*,?,2.3%
Clc1ccc(C=Cc2ccccn2)cc1,2.9%,nt,?,8.91µM*
SMILES,A549 viability,ELG1 repair inh,Nrf2 inh,Nrf2 activator
Cc1cc(C(=O)CSc2ncnc3ccccc23)c(C)n1C1CC1,-0.3%,?,-16.0%,4.9%
C[C@@H]1ON(C)[C@H]2C[C@H]3c4cc(-c5cccc(F)c5)ccc4CCN3C(=O)[C@@H]12,8.8%,nt,8.0%,5.4%
Cc1ccc(NC(=O)CSc2nc3nccnc3c(=O)n2CCc2c[nH]c3ccccc23)cc1C,0.4%,nt,-2.8%,3.9%
Cc1ccc(S(=O)(=O)N(C)c2ccc(OC(=O)CN3C(=O)NC4(CCCC4)C3=O)cc2)cc1C,9.4%,1.2%,-22.3%,-0.8%
CCOc1ccc(S(=O)(=O)Nc2ccccc2C(=O)Nc2ccccc2N2CCOCC2)cc1,-5.1%[1.84 µM],19.0%,3.1%,-0.1%
Cc1ccc(S(=O)(=O)N(C)c2ccc(C(=O)Nc3cccc(C)n3)cc2)cc1,-8.0%,-20.4%,?,-0.3%
C=CCN1C(c2ccc(Br)cc2)=CS/C1=C(\C#N)c1nnc(N2CCOCC2)n1-c1ccccc1,?,nt,25.9µM*,2.7%
CCCCn1c(CCl)nc2cc(S(=O)(=O)N3CCOCC3)ccc21,-7.7%,?,-9.2%,8.7%
COc1cccc(-c2cc(C(F)(F)F)n3ncc(C(=O)NCC4CCCO4)c3n2)c1 (stereo not drawn),-9.0%,6.51µM*,?,-0.2%
CN(c1ccccc1)S(=O)(=O)c1cccc(NC(=O)CSc2n[nH]c(N)n2)c1,-3.8%,20.6µM*,-25.4%,-0.2%
CNc1oc(-c2ccccc2F)nc1S(=O)(=O)c1ccc(C)cc1,-11.0%,-4.6%,25.9µM*,2.9%
CCCc1cc(=O)[nH]c(SCC(=O)Nc2sc(C(N)=O)c(C)c2C(=O)OCCOC)n1,-3.1%,?,5.17µM*,-1.4%
CCOc1ccc(-n2c(C)c(C(C)=O)c3cc(OC(C)=O)ccc32)cc1,6.3%,6.51µM*,0.9%,-0.7%
Cc1cc(C)c(OCC(=O)Nc2ccccc2N2CCCCC2)c(C)c1,0.1%,0.9%,10.0%,-0.1%
COc1cccc(NC(=O)Cn2c(=O)n(-c3ccc(C)cc3)c(=O)c3ccc(C(=O)NCc4ccco4)cc32)c1,3.9%,nt,5.2%,0.2%
CC(C)NC(=O)c1ccc(-n2c(-c3ccccc3)cc3c2CCCCC3)cc1,-18.2%,nt,?,12.6µM*
COC(=O)c1ccc(NC(=O)CSc2ccc(-c3cccs3)nn2)cc1,9.0%,nt,8.8%,3.0%
CCOC(=O)c1c(-c2cccs2)csc1NC(=O)CC(C)C,14.8%,0.0%,-8.6%,-0.1%
Cc1ccc(Cl)cc1Nc1sc(C(=O)c2ccccc2)c(N)c1S(=O)(=O)c1ccccc1,5.1%,nt,?,0.4%
CCCCCCCn1ccc(O)c(CC(=O)OC)c1=O,13.5%,-2.4%,-1.7%,-0.5%
COc1ccc(CN2CCN(C(=O)c3ccc(-c4ccccc4)cc3)CC2)c(OC)c1OC,2.4%,21.1%,6.1%,-0.5%[9.22 µM]
O=S(=O)(c1ccc(Cl)s1)N1CCN(C/C=C/c2ccccc2)CC1,-4.2%,-17.1%,10.3µM*,2.9%
Cc1ccc[n+](CC(=O)c2ccc(Br)cc2)c1,-4.0%,11.6%,23.1µM*,0.7%
COc1cc(C(=S)N2CCC(C)CC2)ccc1O,nt,0.4%,18.4µM*,0.1%
Cc1ccc(C(=O)NCC(=O)OCC(=O)NC(C)C2CC3CCC2C3)cc1 (stereo not drawn),5.1%,23.6%,14.2%,2.0%
O=[N+]([O-])c1cccc(-c2cc(C(F)(F)F)n3nc(-c4ccccc4)cc3n2)c1,-1.4%,2.2%,0.6%,-0.4%
O=C(NCCc1ccccc1)c1nc(-c2ccc(Cl)cc2)n2c1CCCCC2,-28.9%,nt,?,-0.5%
